From PubChem BioAssay
HT1080 IDH1KD tx – toxicity to HT-1080 IDH1 knockdown cells (counter line); 360,000 compounds, 2% hits; HT-1080 IDH1 knockdown viability, ATP luminescence, 48 h; Potency, µM (doses to about 46.1 µM), usual class: cytotoxic
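Assay cells: HT-1080 with IDH1 knockdown, 750 per well, RPMI/5% FBS. Exposure: 48 h at 37 °C following 2 h pre-incubation. Read: CellTiter-Glo luminescence; fitted concentration-response, curve class assigned.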
TDP1 cell CPT – growth inhibition of DT40 Tdp1-/-;hTDP1 cells with camptothecin (screen for TDP1 inhibitors); chicken DT40 Tdp1-/-;hTDP1 cells + 20 nM CPT, ATP luminescence, 48 h; Potency, µM (series often up to 46.2 µM), usual class: inhibitors; 420,000 compounds, 12% hits; AID 686979; also: nearly all actives have a fitted effect of over 55% in size
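Cell growth measured by CellTiter-Glo luminescence after a minimum 48 h, 37 C compound exposure with 20 nM CPT in Tdp1-knockout DT40 cells stably expressing hTDP1, seeded 400/well; qHTS titration format.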
TDP1 cell noCPT – qHTS for Inhibitors of human tyrosyl-DNA phosphodiesterase 1 (TDP1): qHTS in cells in absence of CPT; Potency, µM (highest dose often 46.2 µM), hits mostly inhibitors; DT40 Tdp1-/- hTDP1 cells, no CPT, ATP luminescence, 48 h; 420,000 compounds, 15% hits; also: nearly all actives have a fitted effect of over 55% in size
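Chicken DT40 Tdp1-/- cells stably complemented with human TDP1 were seeded at 400 cells/well with DMSO in place of 20 nM camptothecin. After compound pinning, cells grew at least 48 hr at 37 °C; viability read by CellTiter-Glo luminescence.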
IL-1B inflam inh – blocks inflammasome-driven IL-1 beta release. THP-1 LPS/ATP IL-1B secretion, AlphaLISA, 16 h; active compounds read low. activity change, % at 57.5 µM. 360,000 compounds, 4.7% hits; in the data active = activity change below about -50%; inconclusive = mostly about -30% to -49%
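THP-1 cells pretreated 1 hr with compounds (up to 57.5 uM final), then stimulated with LPS (250 ng/mL final) plus ATP (1.25 mM final); secreted IL-1B measured by AlphaLISA after 16 hr, decreased signal indicating inhibition.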
HT1080NT lethal – kills 2HG-producing HT-1080-NT fibrosarcoma cells; HT-1080-NT fibrosarcoma viability, CellTiter-Glo ATP luminescence, 48 h; Potency, µM (top dose mostly 46.1 µM), actives largely listed as cytotoxic; 360,000 compounds, 1.6% hits;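 also: NT is the 2HG producing partner of a matched IDH1 knockdown line; nearly all actives have a fitted effect of over 55% in size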
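750 cells/well, RPMI + 5% FBS; 2 h settle, compound pin-transfer, 48 h at 37 degrees C. CellTiter-Glo 10 min RT, luminescence. Normalized to DMSO and media-only wells.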
Hits are given with their value; n = inactive; u = inconclusive; x = not tested or not shown. Compounds with a hit are over-represented: about 19% of the library has one in this group of screens. Unless noted, calls follow the shape of the dose curve; as a rule, active = well fitted curve in the direction sought with a large enough effect; inconclusive = small, poorly fitted or top-dose-only effect, or another doubt; inactive = no such curve, though single readings can be large; an effect the other way counts as inactive or inconclusive.

SMILES	HT1080 IDH1KD tx	TDP1 cell CPT	TDP1 cell noCPT	IL-1B inflam inh	HT1080NT lethal
COc1cccc(-c2nnc3sc(-c4ccccn4)nn23)c1	n	u	23µM	n	n
CN(/N=C/c1c[nH]c2ccccc12)c1cnn(-c2ccc(F)c(Cl)c2)c(=O)c1Cl	n	26µM	26µM	n	n
CCOc1ccc(-n2c(=O)c3c(C)c(C)sc3n(Cc3ccc(C(C)(C)C)cc3)c2=O)cc1	x	21µM	u	x	x
COc1cccc(-c2nn3c(-c4cc(C)[nH]n4)nnc3s2)c1	n	16µM	11µM	x	n
COc1ccc2cc3cc(C(=O)NCCN4CCN(Cc5ccccc5)CC4)oc3nc2c1	n	n	21µM	-67	n
Cc1c(C)n2c3c(cccc13)CC2	n	n	n	n	n
COc1ccccc1N1CCN(c2ncnc3sc(C(=O)NCC4CCCO4)c(C)c23)CC1 (centres undefined)	n	u	13µM	n	n
CCO[C@@H]1OC(C(=O)NCc2nc3ccccc3[nH]2)=C[C@H](c2csc3ccccc23)[C@H]1CCCO	u	23.1µM	23.1µM	-56.4	u
CCCCCCSc1ccc([C@@H]2[C@H]3C(=O)N(CC)C(=O)[C@H]3[C@]3(C(=O)OC)CCCCN23)cc1OC	n	21µM	u	n	n
O=C(Nc1ccccc1N1CCN(C(=O)c2ccccc2)CC1)c1ccc([N+](=O)[O-])o1	16.4µM	20.6µM	14.6µM	n	u
COc1ccc2nc(-n3c(O)c(C4=c5ccccc5=NC4=O)[nH]c3=S)sc2c1	n	u	23µM	n	n
N#Cc1ccc(OCc2c(-c3ccccc3)nnn2CC(=O)O)cc1	n	n	n	n	n
O=C(NCCc1ccccc1)C1CCC(=O)N(CCCN2CCCC2=O)C1 (centres undefined)	n	n	n	n	n
O=c1c(-c2cc3ccccc3o2)[n+]([O-])c2ccccc2n1OCc1ccccn1	n	u	15µM	n	n
Cc1ccc2ncccc2c1N	n	n	n	n	n
CC(=O)Nc1ccc(S(=O)(=O)N(Cc2cccnc2)Cc2cc3ccc(C)cc3[nH]c2=O)cc1	n	u	15µM	n	n
COc1ccc(OC)c(/C=C/c2ccnc3ccccc23)c1	u	3.7µM	4.6µM	-76	u
CC[C@@H](NC(=O)[C@H](Cc1ccccc1)NC(=O)CC[C@H]1O[C@@H](n2ccc(=O)[nH]c2=O)[C@H](O)[C@@H]1O)c1ccccc1	n	n	n	n	n
COC(=O)c1ccc(NC(=O)C(=O)NCCc2sc(-c3cccc(F)c3)nc2C)cc1	x	12µM	u	x	x
O=C1CCCC2=C1C(c1cccc(Br)c1)n1nc(-c3ccco3)nc1N2 (centres undefined)	n	u	u	-94	n
c1ccc(Cn2ncc3c(N4CCCCC4)ncnc32)cc1	n	u	u	n	n
Cc1ccc(S(=O)(=O)N(CC(=O)NCc2cccnc2)c2ccc(F)cc2)cc1	n	n	18µM	n	n
COc1ccc(CCNC(=O)COC(=O)Cc2c[nH]c3ccccc23)cc1OC	n	u	n	n	n
O=[N+]([O-])c1ccc(Sc2nccn2Cc2ccccc2)c([N+](=O)[O-])c1	u	6.5µM	5.8µM	-108	n
CCn1c(CCNC(=O)c2ccc(OC)cc2)nnc1SCc1ccc(Cl)cc1Cl	n	u	u	n	n
SMILES	HT1080 IDH1KD tx	TDP1 cell CPT	TDP1 cell noCPT	IL-1B inflam inh	HT1080NT lethal
O=S1(=O)C[C@@H](N2CCOCC2)[C@H](N2CCOCC2)C1	n	n	n	n	n
Cc1noc(C)c1C(=O)NCCc1c(C)[nH]c2ccccc12	n	n	n	n	n
Cc1ccc(-n2c(SCC(=O)N/N=C/c3ccccc3OCC(=O)O)nc3ccccc3c2=O)cc1	n	n	n	n	n
CC(=O)c1ccccc1OCCn1nc(C(=O)O)c2ccccc2c1=O	n	n	16.4µM	n	n
COc1ccc(Cn2cc(CN(C)C3CN(Cc4cn(Cc5ccc(OC)cc5)nn4)S(=O)(=O)C3)nn2)cc1 (centres undefined)	n	n	n	n	n
Cc1nc2c(O)c3c(c(O)c2nc1C)C1C=CC3CC1	16µM	0.46µM	0.52µM	n	u
COc1cccc(CNC(=O)c2oc3c(c2C)-c2nn(Cc4cccc(Cl)c4)cc2CC3)c1	x	u	18.4µM	x	x
Cc1nc2ccc(N=NN(C)C)cc2[nH]1	n	n	n	n	n
COc1ccc(OC)c2c1cc(C(=O)N[C@@H](C)C(=O)N[C@@H](C(=O)O)c1ccccc1)n2C	n	n	n	n	n
CCc1nc2c(c(SC)nn2-c2ccccc2)c(N)c1C(=O)OC	n	u	n	n	n
CC(=O)Nc1ccc(-c2ccnc3c2CC(C(=O)Nc2cccc(C(C)=O)c2)O3)cc1 (centres undefined)	n	u	15µM	n	n
CC(C)NC(=O)C1(C#N)C=C1c1ccccc1 (centres undefined)	u	u	16µM	-84	16µM
CC(=O)N1c2ccc(S(=O)(=O)NCc3ccco3)cc2CC1C (centres undefined)	n	n	n	n	n
Cc1ccc(CN2CCN(Cc3cnc(N4CCOCC4)s3)CC2CCO)cc1 (centres undefined)	n	n	u	n	n
CSc1cccc(NC(=O)CCCn2c(=O)c3cccn3c3cccnc32)c1	n	u	21µM	n	n
O=C1C[C@H]2C=CCc3cccc(c32)CN1Cc1ccc(F)cc1	x	u	12.6µM	x	x
Cc1ccc(NC(=O)CSc2nnc(NC3CC3)s2)cc1S(=O)(=O)N1CCOCC1	n	n	n	n	n
CC(=O)c1cccc(NC(=O)COC(=O)c2ccccc2OCc2cccc(Br)c2)c1	n	n	n	x	n
C=C1C2CC[C@@]3(C)C(c4ccoc4)OC(=O)C[C@@]13OC1CC(OC(C)=O)C(C)(C)C(CC(=O)OC)[C@@]12C (some centres undefined)	x	13µM	12µM	x	x
O=C(NNc1c([N+](=O)[O-])cc(C(F)(F)F)cc1[N+](=O)[O-])c1ccco1	u	25.9µM	23.1µM	n	20.6µM
CCOc1c(Cl)cnn(-c2ccc(C)cc2)c1=O	n	n	u	n	n
CCCN(CC(=O)Nc1ccccc1OC)C(=O)c1ccc(COc2ccccc2)o1	n	16µM	u	n	n
